Measured values as given in the supplement of paper PMC8371130.
Counter-ions that a name gives are not always drawn.

What follows are molecules tested on HL-1 (assay: relative cell viability (CellTiter-Glo) vs DMSO control (% of DMSO control); higher = more viable cells). Conditions: oxygen condition: normoxia 72 h; 200 nM.
How it was run: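 Compounds at 40, 200, 1000 or 5000 nM in 0.01% DMSO were added to HL-1 mouse atrial cardiomyocytes plated at 1000 cells per well in 384-well plates. The next day, cells were exposed to 1% O2 for 48 h and then reoxygenated for 24 h, or left in normoxia for the same time. Viability was read with CellTiter-Glo luminescence and normalised to vehicle-treated controls.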

Compared with O=C(CCCN1CC=C(n2c(=O)[nH]c3ccccc32)CC1)c1ccc(F)cc1 [Droperidol], CC1(C)Cc2c(-c3ccccc3)c(-c3ccc(Cl)cc3)c(CC(=O)O)n2C1 [Licofelone] is lower in relative cell viability: 97 for the first, 96.5 for the second.

Compared with Cc1ccc(C)c(OCCCC(C)(C)C(=O)O)c1 [Gemfibrozil], COC(=O)CCc1ccc(OCC(O)CNC(C)C)cc1 (stereo not drawn) [Esmolol HCl] is lower in relative cell viability: 113 for the first, 104 for the second.

First: CC(C)[C@H](N)C(=O)OCC(CO)OCn1cnc2c(=O)nc(N)[nH]c21 (stereo partly drawn) [valganciclovir hydrochloride]
Second: COC(=O)C1=C(C)NC(C)=C(C(=O)OC(C)C)C1c1cccc2nonc12 (stereo not drawn) [Isradipine]
The relative cell viability of the first is higher: 110 for the first, 97.7 for the second.

Compared with CCCCCN(C)CCC(O)(P(=O)(O)O)P(=O)(O)O [Ibandronate sodium], CCOC(=O)c1ccc(OC(=O)CCCCCNC(=N)N)cc1 [Gabexate mesylate] is lower in relative cell viability: 99.4 for the first, 98.9 for the second.

First: CN(C)CCC(c1ccccc1)c1ccccn1 (stereo not drawn) [Pheniramine Maleate]
Second: CN1CCOC(c2ccccc2)c2ccccc2C1 (stereo not drawn) [Nefopam HCl]
The relative cell viability of the first is higher: 101 for the first, 45.5 for the second.

Going from O=C1c2c(O)ccc(O)c2C(=O)c2c(NCCNCCO)ccc(NCCNCCO)c21 [Mitoxantrone Hydrochloride] to CNC[C@@H](O)c1ccc(O)c(O)c1 [L-Adrenaline], the relative cell viability rises from 4.41 to 101.

Compared with CCN(CC)CCNC(=O)c1c(C)[nH]c(/C=C2\C(=O)Nc3ccc(F)cc32)c1C [Sunitinib Malate], CCCc1nn(C)c2c(=O)[nH]c(-c3cc(S(=O)(=O)N4CCN(C)CC4)ccc3OCC)nc12 [Sildenafil citrate] is lower in relative cell viability: 119 for the first, 103 for the second.

Going from CCCCOc1ccc(OCCCN2CCOCC2)cc1 [Pramoxine HCl] to O=C1CCc2cc(OCCCCc3nnnn3C3CCCCC3)ccc2N1 [Cilostazol], the relative cell viability rises from 107 to 108.

Compared with COc1ccc(CN2CCN(C(c3ccc(F)cc3)c3ccc(F)cc3)CC2)c(OC)c1OC [Lomerizine HCl], COc1ccc2c(c1OC)C(=O)O[C@@H]2[C@H]1c2c(cc3c(c2OC)OCO3)CCN1C [Noscapine HCl] is higher in relative cell viability: 102 for the first, 106 for the second.

Compared with COc1ccc(-c2nc3cc(C4=NNC(=O)CC4C)ccc3[nH]2)cc1 (stereo not drawn) [Pimobendan], CCCc1nc(C(C)(C)O)c(C(=O)OCc2oc(=O)oc2C)n1Cc1ccc(-c2ccccc2-c2nnn[nH]2)cc1 [Olmesartan medoxomil] is lower in relative cell viability: 102 for the first, 98.2 for the second.

Compared with NS(=O)(=O)c1cc2c(cc1Cl)N=C(CSCc1ccccc1)NS2(=O)=O [Benzthiazide], CCOc1ccc2nc(S(N)(=O)=O)sc2c1 [Ethoxzolamide] is higher in relative cell viability: 93.8 for the first, 98.8 for the second.

First: CO[C@H]1C(=O)[C@]2(C)[C@@H](OC)C[C@H]3OC[C@@]3(OC(C)=O)[C@H]2[C@H](OC(=O)c2ccccc2)[C@]2(O)C[C@H](OC(=O)[C@H](O)[C@@H](NC(=O)OC(C)(C)C)c3ccccc3)C(C)=C1C2(C)C [Cabazitaxel]
Second: CCOC(=O)[C@H](CCc1ccccc1)N[C@H]1CS[C@H](c2cccs2)CN(CC(=O)O)C1=O [Temocapril HCl]
The relative cell viability of the first is lower: 27.2 for the first, 77.1 for the second.

First: OCC(CO)N[C@H]1C[C@](O)(CO)[C@@H](O)[C@H](O)[C@H]1O [Voglibose]
Second: O=C1O[C@H]([C@@H](O)CO)C([O-])=C1O.[Na+] [Sodium ascorbate]
The relative cell viability of the first is higher: 114 for the first, 103 for the second.

First: C#C[C@]1(O)CC[C@H]2[C@@H]3CCc4cc(O)ccc4[C@H]3CC[C@@]21C [Ethinyl Estradiol]
Second: C#C[C@]1(O)CC[C@H]2[C@@H]3CCc4cc(OC)ccc4[C@H]3CC[C@@]21C [Mestranol]
The relative cell viability of the first is higher: 105 for the first, 97.3 for the second.

Compared with CNNCc1ccc(C(=O)NC(C)C)cc1 [Procarbazine HCl], CC(C)C[C@H](NC(=O)[C@@H](O)[C@H](N)Cc1ccccc1)C(=O)O [Ubenimex] is lower in relative cell viability: 101 for the first, 98.8 for the second.

Compared with CC(CCc1ccc(O)cc1)NCC(O)c1ccc(O)cc1 (stereo not drawn) [Ractopamine HCl], C[C@H](N[C@@H](CCc1ccccc1)C(=O)O)C(=O)N1CCC[C@H]1C(=O)O [Enalaprilat dihydrate] is lower in relative cell viability: 104 for the first, 99 for the second.

Going from CCN[C@H]1CN(CCCOC)S(=O)(=O)c2sc(S(N)(=O)=O)cc21 [Brinzolamide] to CNC1CCCN(c2c(F)cc3c(=O)c(C(=O)O)cn(C4CC4)c3c2OC)C1 (stereo not drawn) [Balofloxacin], the relative cell viability rises from 81.9 to 99.2.

Going from O=S(=O)(O)CCS [Mesna] to NCCS [Cysteamine HCl], the relative cell viability falls from 109 to 102.

Compared with Cl.N=C(N)NCCC[C@H](N)C(=O)O [L-Arginine HCl], CCCC(CCC)C(=O)O[C@H]1C[C@H]2CC[C@@H](C1)[N+]2(C)C [Anisotropine Methylbromide] is lower in relative cell viability: 104 for the first, 93.7 for the second.

For CC1CCc2cc(F)cc3c(=O)c(C(=O)O)cn1c23 (stereo not drawn) [Flumequine], the relative cell viability was 120.

Same assay, conditions: oxygen condition: normoxia 72 h; 1000 nM

Going from O=C(CCCN1CC=C(n2c(=O)[nH]c3ccccc32)CC1)c1ccc(F)cc1 [Droperidol] to CC1(C)Cc2c(-c3ccccc3)c(-c3ccc(Cl)cc3)c(CC(=O)O)n2C1 [Licofelone], the relative cell viability falls from 93.9 to 93.5.

First: Cc1ccc(C)c(OCCCC(C)(C)C(=O)O)c1 [Gemfibrozil]
Second: COC(=O)CCc1ccc(OCC(O)CNC(C)C)cc1 (stereo not drawn) [Esmolol HCl]
The relative cell viability of the first is lower: 106 for the first, 108 for the second.

First: CC(C)[C@H](N)C(=O)OCC(CO)OCn1cnc2c(=O)nc(N)[nH]c21 (stereo partly drawn) [valganciclovir hydrochloride]
Second: COC(=O)C1=C(C)NC(C)=C(C(=O)OC(C)C)C1c1cccc2nonc12 (stereo not drawn) [Isradipine]
The relative cell viability of the first is higher: 114 for the first, 102 for the second.

Compared with CCCCCN(C)CCC(O)(P(=O)(O)O)P(=O)(O)O [Ibandronate sodium], CCOC(=O)c1ccc(OC(=O)CCCCCNC(=N)N)cc1 [Gabexate mesylate] is higher in relative cell viability: 92.6 for the first, 109 for the second.

Compared with CN(C)CCC(c1ccccc1)c1ccccn1 (stereo not drawn) [Pheniramine Maleate], CN1CCOC(c2ccccc2)c2ccccc2C1 (stereo not drawn) [Nefopam HCl] is lower in relative cell viability: 104 for the first, 44.4 for the second.

Compared with O=C1c2c(O)ccc(O)c2C(=O)c2c(NCCNCCO)ccc(NCCNCCO)c21 [Mitoxantrone Hydrochloride], CNC[C@@H](O)c1ccc(O)c(O)c1 [L-Adrenaline] is higher in relative cell viability: 3.59 for the first, 95.7 for the second.

Compared with CCN(CC)CCNC(=O)c1c(C)[nH]c(/C=C2\C(=O)Nc3ccc(F)cc32)c1C [Sunitinib Malate], CCCc1nn(C)c2c(=O)[nH]c(-c3cc(S(=O)(=O)N4CCN(C)CC4)ccc3OCC)nc12 [Sildenafil citrate] is lower in relative cell viability: 114 for the first, 101 for the second.

Compared with CCCCOc1ccc(OCCCN2CCOCC2)cc1 [Pramoxine HCl], O=C1CCc2cc(OCCCCc3nnnn3C3CCCCC3)ccc2N1 [Cilostazol] is higher in relative cell viability: 97.5 for the first, 106 for the second.

Going from COc1ccc(CN2CCN(C(c3ccc(F)cc3)c3ccc(F)cc3)CC2)c(OC)c1OC [Lomerizine HCl] to COc1ccc2c(c1OC)C(=O)O[C@@H]2[C@H]1c2c(cc3c(c2OC)OCO3)CCN1C [Noscapine HCl], the relative cell viability falls from 106 to 104.

Compared with COc1ccc(-c2nc3cc(C4=NNC(=O)CC4C)ccc3[nH]2)cc1 (stereo not drawn) [Pimobendan], CCCc1nc(C(C)(C)O)c(C(=O)OCc2oc(=O)oc2C)n1Cc1ccc(-c2ccccc2-c2nnn[nH]2)cc1 [Olmesartan medoxomil] is lower in relative cell viability: 114 for the first, 96.7 for the second.

Compared with NS(=O)(=O)c1cc2c(cc1Cl)N=C(CSCc1ccccc1)NS2(=O)=O [Benzthiazide], CCOc1ccc2nc(S(N)(=O)=O)sc2c1 [Ethoxzolamide] is higher in relative cell viability: 100 for the first, 102 for the second.

Going from CO[C@H]1C(=O)[C@]2(C)[C@@H](OC)C[C@H]3OC[C@@]3(OC(C)=O)[C@H]2[C@H](OC(=O)c2ccccc2)[C@]2(O)C[C@H](OC(=O)[C@H](O)[C@@H](NC(=O)OC(C)(C)C)c3ccccc3)C(C)=C1C2(C)C [Cabazitaxel] to CCOC(=O)[C@H](CCc1ccccc1)N[C@H]1CS[C@H](c2cccs2)CN(CC(=O)O)C1=O [Temocapril HCl], the relative cell viability rises from 26.8 to 102.

First: OCC(CO)N[C@H]1C[C@](O)(CO)[C@@H](O)[C@H](O)[C@H]1O [Voglibose]
Second: O=C1O[C@H]([C@@H](O)CO)C([O-])=C1O.[Na+] [Sodium ascorbate]
The relative cell viability of the first is higher: 116 for the first, 102 for the second.

Going from C#C[C@]1(O)CC[C@H]2[C@@H]3CCc4cc(O)ccc4[C@H]3CC[C@@]21C [Ethinyl Estradiol] to C#C[C@]1(O)CC[C@H]2[C@@H]3CCc4cc(OC)ccc4[C@H]3CC[C@@]21C [Mestranol], the relative cell viability falls from 108 to 103.

Compared with CNNCc1ccc(C(=O)NC(C)C)cc1 [Procarbazine HCl], CC(C)C[C@H](NC(=O)[C@@H](O)[C@H](N)Cc1ccccc1)C(=O)O [Ubenimex] is higher in relative cell viability: 97.9 for the first, 99.7 for the second.

First: CC(CCc1ccc(O)cc1)NCC(O)c1ccc(O)cc1 (stereo not drawn) [Ractopamine HCl]
Second: C[C@H](N[C@@H](CCc1ccccc1)C(=O)O)C(=O)N1CCC[C@H]1C(=O)O [Enalaprilat dihydrate]
The relative cell viability of the first is lower: 106 for the first, 107 for the second.

First: CCN[C@H]1CN(CCCOC)S(=O)(=O)c2sc(S(N)(=O)=O)cc21 [Brinzolamide]
Second: CNC1CCCN(c2c(F)cc3c(=O)c(C(=O)O)cn(C4CC4)c3c2OC)C1 (stereo not drawn) [Balofloxacin]
The relative cell viability of the first is lower: 57.5 for the first, 99.3 for the second.

First: O=S(=O)(O)CCS [Mesna]
Second: NCCS [Cysteamine HCl]
The relative cell viability of the first is higher: 112 for the first, 106 for the second.

First: Cl.N=C(N)NCCC[C@H](N)C(=O)O [L-Arginine HCl]
Second: CCCC(CCC)C(=O)O[C@H]1C[C@H]2CC[C@@H](C1)[N+]2(C)C [Anisotropine Methylbromide]
The relative cell viability of the first is higher: 108 for the first, 84.7 for the second.

CC1CCc2cc(F)cc3c(=O)c(C(=O)O)cn1c23 (stereo not drawn) [Flumequine] showed a relative cell viability of 104.
